# Data as given in article PMC7862700, “An all-to-all approach to the identification of sequence-specific readers for epigenetic DNA modifications on cytosine”.
# Key:
# Assay in all cases: DAPPL (digital affinity profiling via proximity ligation, sequencing); 10 mM Tris-HCl pH 7.5, 50 mM NaCl, 1 mM DTT, 4% glycerol, room temperature, 30 min; GST-TFs on glutathione beads, 16-mer random dsDNA library, 0.1% formaldehyde crosslink after washing; high values mean tight binding
# [1] = target: T1, FLI1 (Homo sapiens, UniProt Q01543 1-452); details: protein: recombinant; tags: N-terminal GST; dsDNA, one strand shown
# T1 sequence: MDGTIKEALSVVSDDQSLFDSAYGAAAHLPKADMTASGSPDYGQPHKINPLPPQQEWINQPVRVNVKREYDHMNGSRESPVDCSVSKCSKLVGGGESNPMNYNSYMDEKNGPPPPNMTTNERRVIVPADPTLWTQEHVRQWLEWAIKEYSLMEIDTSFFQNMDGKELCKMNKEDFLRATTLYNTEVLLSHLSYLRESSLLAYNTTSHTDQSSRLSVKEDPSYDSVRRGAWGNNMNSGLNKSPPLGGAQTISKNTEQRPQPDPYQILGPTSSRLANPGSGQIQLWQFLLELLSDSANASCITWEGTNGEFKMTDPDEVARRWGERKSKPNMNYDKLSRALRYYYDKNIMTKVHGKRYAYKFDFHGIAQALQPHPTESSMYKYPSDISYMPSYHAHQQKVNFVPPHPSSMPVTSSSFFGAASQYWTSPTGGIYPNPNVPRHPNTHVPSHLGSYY
# How it was run: (§1)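 After expression in yeast as GST fusions, human transcription factors were bound to glutathione beads, DNA-barcoded and mixed with a tag-only sample. The pools were incubated with 200 nmole of a 16-mer random double-stranded DNA library in Tris/NaCl/DTT/glycerol buffer (30 min, room temperature), washed and crosslinked with 0.1% formaldehyde. Proximity ligation with BsaI/T4 ligase ran for 1 h at 37 °C, before PCR amplification and sequencing on an Illumina NextSeq500. Binding signal is a hexamer's read frequency for a factor divided by its frequency for the tag-only sample.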
# [2] = target: T2, ELK1 (Homo sapiens, UniProt P19419 1-428); details: protein: recombinant; tags: N-terminal GST; dsDNA, one strand shown
# T2 sequence: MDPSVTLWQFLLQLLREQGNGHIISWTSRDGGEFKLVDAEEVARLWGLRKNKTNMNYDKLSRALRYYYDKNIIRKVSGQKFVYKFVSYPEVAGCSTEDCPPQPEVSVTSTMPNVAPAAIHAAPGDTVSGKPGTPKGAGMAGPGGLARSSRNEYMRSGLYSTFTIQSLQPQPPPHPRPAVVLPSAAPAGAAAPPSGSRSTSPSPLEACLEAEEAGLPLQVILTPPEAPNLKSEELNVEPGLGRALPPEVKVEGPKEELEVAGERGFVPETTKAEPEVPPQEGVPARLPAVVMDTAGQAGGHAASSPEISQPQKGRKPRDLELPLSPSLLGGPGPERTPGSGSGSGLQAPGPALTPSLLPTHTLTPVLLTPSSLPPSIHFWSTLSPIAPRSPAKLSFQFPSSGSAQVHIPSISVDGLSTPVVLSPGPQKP
# How it was run: as §1
# [3] = target: T3, GABPA (Homo sapiens, UniProt Q06546 1-454); details: protein: recombinant; tags: N-terminal GST; dsDNA, one strand shown
# T3 sequence: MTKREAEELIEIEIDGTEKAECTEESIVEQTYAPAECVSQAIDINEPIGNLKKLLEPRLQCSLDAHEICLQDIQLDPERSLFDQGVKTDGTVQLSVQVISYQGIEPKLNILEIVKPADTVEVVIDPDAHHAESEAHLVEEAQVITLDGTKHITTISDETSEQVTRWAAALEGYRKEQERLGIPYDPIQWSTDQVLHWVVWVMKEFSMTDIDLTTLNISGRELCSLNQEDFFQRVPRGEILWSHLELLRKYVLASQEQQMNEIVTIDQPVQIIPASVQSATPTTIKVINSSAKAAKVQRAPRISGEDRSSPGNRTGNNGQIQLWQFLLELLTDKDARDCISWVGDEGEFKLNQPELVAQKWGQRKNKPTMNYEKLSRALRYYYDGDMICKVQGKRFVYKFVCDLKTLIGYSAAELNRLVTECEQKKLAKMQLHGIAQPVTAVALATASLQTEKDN
# How it was run: as §1
# [4] = target: T4, ERG (Homo sapiens, UniProt P11308 1-479); details: protein: recombinant; tags: N-terminal GST; dsDNA, one strand shown
# T4 sequence: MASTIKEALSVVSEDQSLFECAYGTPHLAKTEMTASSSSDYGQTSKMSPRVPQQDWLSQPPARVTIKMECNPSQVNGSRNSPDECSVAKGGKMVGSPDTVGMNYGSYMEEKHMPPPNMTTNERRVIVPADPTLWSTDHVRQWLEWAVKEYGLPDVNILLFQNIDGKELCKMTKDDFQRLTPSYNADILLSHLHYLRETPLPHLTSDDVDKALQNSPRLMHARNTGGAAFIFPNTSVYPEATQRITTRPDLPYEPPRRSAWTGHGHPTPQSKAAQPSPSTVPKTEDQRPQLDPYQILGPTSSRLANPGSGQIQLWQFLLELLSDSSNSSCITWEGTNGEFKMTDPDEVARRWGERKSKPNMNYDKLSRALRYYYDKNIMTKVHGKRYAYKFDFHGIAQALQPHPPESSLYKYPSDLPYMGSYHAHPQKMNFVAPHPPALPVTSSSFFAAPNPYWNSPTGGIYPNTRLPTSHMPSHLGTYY
# How it was run: as §1
# [5] = target: ELF1 (Homo sapiens, UniProt P32519 1-619); details: protein: recombinant; tags: N-terminal GST; dsDNA, one strand shown
# How it was run: as §1
# [6] = target: T5, EHF (Homo sapiens, UniProt Q9NZC4 1-300); details: protein: recombinant; tags: N-terminal GST; dsDNA, one strand shown
# T5 sequence: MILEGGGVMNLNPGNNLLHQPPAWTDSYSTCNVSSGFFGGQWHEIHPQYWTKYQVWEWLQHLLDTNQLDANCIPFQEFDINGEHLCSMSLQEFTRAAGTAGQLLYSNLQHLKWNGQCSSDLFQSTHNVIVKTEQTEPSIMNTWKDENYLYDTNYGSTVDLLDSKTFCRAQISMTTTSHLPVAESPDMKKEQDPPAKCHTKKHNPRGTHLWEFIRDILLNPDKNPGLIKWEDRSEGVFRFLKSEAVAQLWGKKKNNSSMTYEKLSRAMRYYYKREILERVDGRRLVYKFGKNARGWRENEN
# How it was run: as §1
# [7] = target: SPI1 (Homo sapiens, UniProt P17947 1-270); details: protein: recombinant; tags: N-terminal GST; dsDNA, one strand shown
# How it was run: as §1
# [8] = target: SPIB (Homo sapiens, UniProt Q01892 1-262); details: protein: recombinant; tags: N-terminal GST; dsDNA, one strand shown
# How it was run: as §1
# [9] = target: T6, ELK3 (Homo sapiens, UniProt P41970 1-407); details: protein: recombinant; tags: N-terminal GST; dsDNA, one strand shown
# T6 sequence: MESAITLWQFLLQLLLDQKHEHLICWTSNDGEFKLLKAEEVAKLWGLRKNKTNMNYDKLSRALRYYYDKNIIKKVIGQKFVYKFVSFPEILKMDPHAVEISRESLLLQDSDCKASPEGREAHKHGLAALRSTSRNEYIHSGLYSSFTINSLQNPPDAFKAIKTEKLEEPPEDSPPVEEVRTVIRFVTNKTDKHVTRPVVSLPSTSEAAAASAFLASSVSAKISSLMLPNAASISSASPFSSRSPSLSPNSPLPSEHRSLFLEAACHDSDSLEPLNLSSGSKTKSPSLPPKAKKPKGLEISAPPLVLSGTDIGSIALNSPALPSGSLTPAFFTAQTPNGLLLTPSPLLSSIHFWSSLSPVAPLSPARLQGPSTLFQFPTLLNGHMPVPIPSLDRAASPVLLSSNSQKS
# How it was run: as §1
# [10] = target: T7, FEV (Homo sapiens, UniProt Q99581 1-238); details: protein: recombinant; tags: N-terminal GST; dsDNA, one strand shown
# T7 sequence: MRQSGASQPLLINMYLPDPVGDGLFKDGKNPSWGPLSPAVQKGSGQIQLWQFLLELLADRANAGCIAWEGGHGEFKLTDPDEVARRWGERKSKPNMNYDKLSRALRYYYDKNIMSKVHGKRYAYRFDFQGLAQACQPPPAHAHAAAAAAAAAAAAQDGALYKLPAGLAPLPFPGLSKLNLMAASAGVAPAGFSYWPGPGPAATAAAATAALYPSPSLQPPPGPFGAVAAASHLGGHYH
# How it was run: as §1
# [11] = target: ETV5 (Homo sapiens, UniProt P41161 1-510); details: protein: recombinant; tags: N-terminal GST; dsDNA, one strand shown
# How it was run: as §1
# [12] = target: HSF1 (Homo sapiens, UniProt Q00613 1-529); details: protein: recombinant; tags: N-terminal GST; chain copies: 3; dsDNA, one strand shown
# How it was run: as §1
# [13] = target: T8, SPIC (Homo sapiens, UniProt Q8N5J4 1-248); details: protein: recombinant; tags: N-terminal GST; dsDNA, one strand shown
# T8 sequence: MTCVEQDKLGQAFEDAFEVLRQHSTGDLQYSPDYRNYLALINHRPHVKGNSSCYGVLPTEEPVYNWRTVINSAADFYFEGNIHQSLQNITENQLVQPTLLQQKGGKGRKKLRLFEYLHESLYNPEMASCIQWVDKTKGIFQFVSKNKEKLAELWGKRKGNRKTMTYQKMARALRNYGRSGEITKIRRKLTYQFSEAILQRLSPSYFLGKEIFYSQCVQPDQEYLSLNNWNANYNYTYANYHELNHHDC
# How it was run: as §1
# [14] = target: ELF4 (Homo sapiens, UniProt Q99607 1-663); details: protein: recombinant; tags: N-terminal GST; dsDNA, one strand shown
# How it was run: as §1
# [15] = target: T9, ELK4 (Homo sapiens, UniProt P28324-2 1-405); details: protein: recombinant; tags: N-terminal GST; dsDNA, one strand shown
# T9 sequence: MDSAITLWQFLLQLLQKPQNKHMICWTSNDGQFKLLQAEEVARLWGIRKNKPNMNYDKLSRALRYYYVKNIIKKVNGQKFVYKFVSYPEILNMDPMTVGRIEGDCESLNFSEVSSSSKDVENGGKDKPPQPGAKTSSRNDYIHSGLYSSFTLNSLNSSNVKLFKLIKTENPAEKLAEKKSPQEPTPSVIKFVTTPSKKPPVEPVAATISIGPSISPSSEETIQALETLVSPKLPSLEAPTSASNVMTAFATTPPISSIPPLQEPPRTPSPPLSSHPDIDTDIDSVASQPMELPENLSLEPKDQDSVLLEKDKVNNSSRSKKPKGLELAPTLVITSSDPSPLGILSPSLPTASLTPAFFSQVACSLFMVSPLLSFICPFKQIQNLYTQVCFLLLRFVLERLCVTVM
# How it was run: as §1
# [16] = target: T10, ETV2 (Homo sapiens, UniProt O00321 1-342); details: protein: recombinant; tags: N-terminal GST; dsDNA, one strand shown
# T10 sequence: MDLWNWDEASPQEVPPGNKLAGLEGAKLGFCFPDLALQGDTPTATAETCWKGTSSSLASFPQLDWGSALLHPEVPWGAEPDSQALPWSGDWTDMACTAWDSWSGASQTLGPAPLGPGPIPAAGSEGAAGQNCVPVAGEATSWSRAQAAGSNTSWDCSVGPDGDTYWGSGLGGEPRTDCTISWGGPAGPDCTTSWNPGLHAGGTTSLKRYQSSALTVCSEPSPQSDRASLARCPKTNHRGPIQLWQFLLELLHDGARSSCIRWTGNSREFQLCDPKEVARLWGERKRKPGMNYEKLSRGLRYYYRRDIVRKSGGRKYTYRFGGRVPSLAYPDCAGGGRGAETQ
# How it was run: as §1
# [17] = target: T11, ELF3 (Homo sapiens, UniProt P78545 1-371); details: protein: recombinant; tags: N-terminal GST; dsDNA, one strand shown
# T11 sequence: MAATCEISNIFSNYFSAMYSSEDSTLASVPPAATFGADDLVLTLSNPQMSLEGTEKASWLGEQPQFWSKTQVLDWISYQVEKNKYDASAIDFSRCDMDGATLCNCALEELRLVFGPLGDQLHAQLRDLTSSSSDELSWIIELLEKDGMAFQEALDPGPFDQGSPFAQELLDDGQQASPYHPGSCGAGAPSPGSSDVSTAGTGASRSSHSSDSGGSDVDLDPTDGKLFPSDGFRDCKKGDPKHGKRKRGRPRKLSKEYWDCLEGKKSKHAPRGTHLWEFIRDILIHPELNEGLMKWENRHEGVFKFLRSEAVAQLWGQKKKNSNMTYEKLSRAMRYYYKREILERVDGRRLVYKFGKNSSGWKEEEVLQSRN
# How it was run: as §1
# [18] = target: CRX (Homo sapiens, UniProt O43186 1-299); details: protein: recombinant; tags: N-terminal GST; dsDNA, one strand shown
# How it was run: as §1
# [19] = target: ETV1 (Homo sapiens, UniProt P50549 1-477); details: protein: recombinant; tags: N-terminal GST; dsDNA, one strand shown
# How it was run: as §1
# Sequence of ELF1 (P32519 whole entry): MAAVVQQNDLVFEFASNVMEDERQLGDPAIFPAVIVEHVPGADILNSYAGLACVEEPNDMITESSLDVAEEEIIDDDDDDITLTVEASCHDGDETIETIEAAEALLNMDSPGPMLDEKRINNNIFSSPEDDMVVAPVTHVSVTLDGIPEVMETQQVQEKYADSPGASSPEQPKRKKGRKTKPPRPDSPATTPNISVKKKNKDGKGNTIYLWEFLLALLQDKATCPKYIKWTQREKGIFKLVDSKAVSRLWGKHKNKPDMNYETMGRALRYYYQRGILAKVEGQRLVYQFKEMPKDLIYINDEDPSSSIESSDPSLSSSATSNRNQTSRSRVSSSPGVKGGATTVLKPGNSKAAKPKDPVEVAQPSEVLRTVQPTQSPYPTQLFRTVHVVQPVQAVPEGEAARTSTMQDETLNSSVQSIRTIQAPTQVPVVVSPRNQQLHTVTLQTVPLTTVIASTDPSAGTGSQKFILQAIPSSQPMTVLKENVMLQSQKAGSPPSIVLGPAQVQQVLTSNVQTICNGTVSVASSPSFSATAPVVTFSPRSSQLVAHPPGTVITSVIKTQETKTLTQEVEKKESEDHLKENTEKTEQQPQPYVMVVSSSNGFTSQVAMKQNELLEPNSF
# Sequence of SPIB (Q01892 whole entry): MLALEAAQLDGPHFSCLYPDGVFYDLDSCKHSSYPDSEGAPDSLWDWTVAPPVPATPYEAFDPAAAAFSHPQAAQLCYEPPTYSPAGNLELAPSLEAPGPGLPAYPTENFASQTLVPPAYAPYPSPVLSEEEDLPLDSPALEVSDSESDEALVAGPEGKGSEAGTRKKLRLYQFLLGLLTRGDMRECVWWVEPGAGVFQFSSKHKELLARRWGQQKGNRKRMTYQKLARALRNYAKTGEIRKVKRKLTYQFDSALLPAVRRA
# Sequence of ETV5 (P41161 whole entry): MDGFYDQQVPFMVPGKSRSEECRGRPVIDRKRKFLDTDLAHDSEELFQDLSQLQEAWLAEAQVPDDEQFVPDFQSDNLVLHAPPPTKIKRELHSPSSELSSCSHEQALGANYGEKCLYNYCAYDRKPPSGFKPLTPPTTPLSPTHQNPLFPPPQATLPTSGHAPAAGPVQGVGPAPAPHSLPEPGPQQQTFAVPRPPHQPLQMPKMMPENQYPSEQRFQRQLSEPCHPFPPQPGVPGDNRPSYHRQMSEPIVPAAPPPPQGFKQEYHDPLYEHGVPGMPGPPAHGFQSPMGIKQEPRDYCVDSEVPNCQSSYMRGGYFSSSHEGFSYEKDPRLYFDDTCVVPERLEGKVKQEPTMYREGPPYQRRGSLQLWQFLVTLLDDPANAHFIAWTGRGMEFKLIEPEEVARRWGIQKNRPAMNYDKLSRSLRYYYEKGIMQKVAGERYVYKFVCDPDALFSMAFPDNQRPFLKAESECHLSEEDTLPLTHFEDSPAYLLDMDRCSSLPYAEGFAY
# Sequence of ETV1 (P50549 whole entry): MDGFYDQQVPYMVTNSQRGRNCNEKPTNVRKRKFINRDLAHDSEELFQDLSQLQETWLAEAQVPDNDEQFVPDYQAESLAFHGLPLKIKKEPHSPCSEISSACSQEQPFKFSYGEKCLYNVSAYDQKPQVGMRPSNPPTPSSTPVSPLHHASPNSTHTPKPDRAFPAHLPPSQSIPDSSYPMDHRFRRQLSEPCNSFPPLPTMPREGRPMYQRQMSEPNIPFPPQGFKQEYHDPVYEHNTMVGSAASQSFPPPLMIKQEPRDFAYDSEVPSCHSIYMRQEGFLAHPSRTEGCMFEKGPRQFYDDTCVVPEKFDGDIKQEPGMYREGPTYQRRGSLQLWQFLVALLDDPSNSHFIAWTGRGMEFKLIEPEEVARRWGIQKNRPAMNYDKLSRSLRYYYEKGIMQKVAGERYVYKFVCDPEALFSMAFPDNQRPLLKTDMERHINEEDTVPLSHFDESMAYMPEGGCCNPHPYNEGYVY
# Sequence of HSF1 (Q00613 whole entry): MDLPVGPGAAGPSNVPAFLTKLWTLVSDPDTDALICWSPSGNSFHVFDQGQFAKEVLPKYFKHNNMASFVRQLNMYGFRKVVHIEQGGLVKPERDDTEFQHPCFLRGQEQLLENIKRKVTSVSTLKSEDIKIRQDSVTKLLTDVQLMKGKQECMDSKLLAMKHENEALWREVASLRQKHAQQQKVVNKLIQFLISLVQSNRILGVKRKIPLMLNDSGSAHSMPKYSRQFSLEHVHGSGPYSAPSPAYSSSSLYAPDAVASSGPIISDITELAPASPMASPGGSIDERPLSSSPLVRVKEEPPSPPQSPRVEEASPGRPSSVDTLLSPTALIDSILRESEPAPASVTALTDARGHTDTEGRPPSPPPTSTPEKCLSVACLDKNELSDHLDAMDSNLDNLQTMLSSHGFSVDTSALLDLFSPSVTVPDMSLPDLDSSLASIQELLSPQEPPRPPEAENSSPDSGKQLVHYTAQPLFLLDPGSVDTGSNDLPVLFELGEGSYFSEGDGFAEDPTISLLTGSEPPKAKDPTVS
# Sequence of CRX (O43186 whole entry): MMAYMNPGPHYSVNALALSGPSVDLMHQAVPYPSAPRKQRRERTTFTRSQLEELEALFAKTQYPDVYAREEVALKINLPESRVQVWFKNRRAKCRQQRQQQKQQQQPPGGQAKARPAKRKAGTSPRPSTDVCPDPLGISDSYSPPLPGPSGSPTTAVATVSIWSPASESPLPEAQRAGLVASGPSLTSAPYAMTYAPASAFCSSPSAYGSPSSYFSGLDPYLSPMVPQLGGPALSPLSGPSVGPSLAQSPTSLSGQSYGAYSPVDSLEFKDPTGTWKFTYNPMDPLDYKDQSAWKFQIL
# Sequence of ELF4 (Q99607 whole entry): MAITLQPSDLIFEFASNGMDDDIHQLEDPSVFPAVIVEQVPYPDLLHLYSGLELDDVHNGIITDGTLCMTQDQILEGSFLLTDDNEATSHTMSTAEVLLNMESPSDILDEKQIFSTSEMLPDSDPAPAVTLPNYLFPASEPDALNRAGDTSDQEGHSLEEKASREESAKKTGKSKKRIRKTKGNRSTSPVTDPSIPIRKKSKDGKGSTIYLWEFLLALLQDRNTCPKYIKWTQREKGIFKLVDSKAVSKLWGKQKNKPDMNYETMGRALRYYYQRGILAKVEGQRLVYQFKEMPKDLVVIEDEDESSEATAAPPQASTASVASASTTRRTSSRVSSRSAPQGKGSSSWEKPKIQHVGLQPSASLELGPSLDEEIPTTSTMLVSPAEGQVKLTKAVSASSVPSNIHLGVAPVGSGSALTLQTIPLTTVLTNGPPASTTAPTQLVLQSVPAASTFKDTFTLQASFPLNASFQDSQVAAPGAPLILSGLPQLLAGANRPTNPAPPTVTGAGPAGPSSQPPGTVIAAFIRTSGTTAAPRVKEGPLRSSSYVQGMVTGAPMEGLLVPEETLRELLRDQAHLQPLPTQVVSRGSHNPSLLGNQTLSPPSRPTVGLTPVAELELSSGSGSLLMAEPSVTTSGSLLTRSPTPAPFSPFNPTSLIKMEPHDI
sequence,measurement,setting,value
TAAGCT,binding signal,[1],"1.21 fold enrichment (6-mer frequency, TF over GST control)"
same,binding signal,[2],"1.24 fold enrichment (6-mer frequency, TF over GST control)"
same,binding signal,[3],"1.17 fold enrichment (6-mer frequency, TF over GST control)"
same,binding signal,[4],"1.18 fold enrichment (6-mer frequency, TF over GST control)"
same,binding signal,[5],"1.15 fold enrichment (6-mer frequency, TF over GST control)"
same,binding signal,[6],"1.2 fold enrichment (6-mer frequency, TF over GST control)"
same,binding signal,[7],"1.1 fold enrichment (6-mer frequency, TF over GST control)"
same,binding signal,[8],"1.18 fold enrichment (6-mer frequency, TF over GST control)"
same,binding signal,[9],"1.12 fold enrichment (6-mer frequency, TF over GST control)"
same,binding signal,[10],"1.08 fold enrichment (6-mer frequency, TF over GST control)"
same,binding signal,[11],"1.16 fold enrichment (6-mer frequency, TF over GST control)"
same,binding signal,[12],"1.91 fold enrichment (6-mer frequency, TF over GST control)"
same,binding signal,[13],"1.24 fold enrichment (6-mer frequency, TF over GST control)"
same,binding signal,[14],"1.18 fold enrichment (6-mer frequency, TF over GST control)"
same,binding signal,[15],"1.21 fold enrichment (6-mer frequency, TF over GST control)"
same,binding signal,[16],"1.19 fold enrichment (6-mer frequency, TF over GST control)"
same,binding signal,[17],"1.32 fold enrichment (6-mer frequency, TF over GST control)"
same,binding signal,[18],"3.23 fold enrichment (6-mer frequency, TF over GST control)"
same,binding signal,[19],"1.23 fold enrichment (6-mer frequency, TF over GST control)"
